Screening results: PubChem BioAssay, National Center for Advancing Translational Sciences (NCATS)
Hits are enriched below; roughly 10% of the tested compounds scored in any of these assays.
HPGD inh: inhibitors of human 15-hydroxyprostaglandin dehydrogenase (HPGD); P15428; purified HPGD, NADH fluorescence kinetic, PGE2 substrate; Potency, µM, inactives show at the top dose activity change, negative = inhibition, most hits filed as inhibitors; actives 4.3% (n = 150,000); further: potency means the concentration at half of the fitted maximal effect
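20 nM HPGD preincubated 15 min at room temperature with compound in 50 mM Tris-HCl pH 8, 0.01% Tween 20. Started with 1 mM NAD+ and 30 uM prostaglandin E2; NADH fluorescence (360/450 nm) read 5 times over 30-s intervals, last minus first.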
LMNA splice mod: LMNA splicing modulation. HeLa LMNA splicing GFP/RFP minigene ratio, 48 h. Potency, µM (titrated, usually from 46.1 µM), without a hit: top-dose ratio change, negative = inhibition, usual class: inhibitors. actives 0.01% (n = 200,000). AID 1487; active means well fitted inhibition curve with a large enough effect in the signal ratio, with a control signal flat, not every such curve was filed as active; inconclusive means small, poorly fitted or top-dose-only effect, or effect the other way, or a change in a side signal; the % refers to the signal ratio; further: potency means the concentration at half of the fitted maximal effect
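S3 HeLa stable clones carrying a lamin A-EGFP splicing minigene plus DsRed2 were seeded at 600 cells/well in Opti-MEM with 2% FBS, pin-dosed and incubated 48 h at 37°C. Acumen cytometry (488 nm) gave the GFP/RFP total-intensity ratio.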
ALOX12 inhib: inhibitors of human 12-lipoxygenase (ALOX12); purified 12-hLO, xylenol orange hydroperoxide absorbance; P18054; Potency, µM (top dose mostly 57.1 µM), for inactives: at the highest dose activity change, negative = inhibition, most hits filed as inhibitors; actives 0.12% (n = 150,000); active means well fitted inhibition curve with a large enough effect; inconclusive means small, poorly fitted or top-dose-only effect; further: potency means the concentration at half of the fitted maximal effect; nearly all actives have a fitted effect of over 55% in size
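150 nM 12hLO, 25 mM Hepes pH 7.0 + 0.01% Triton X-100; cpd preinc 15 min RT; 40 uM arachidonic acid, 30 min RT; Fe-XO 30 min; A573/A405 ratio as read-out.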
PNC inhibitor: perinucleolar compartment assembly inhibition | PC3M PTB-GFP, PNC prevalence imaging, 16 h; active compounds read low | activity change (PNC), negative = inhibition, % at 10 µM | actives 3.1% (n = 140,000) | AID 2417;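 active means readout at or below -70, meaning at least 70% loss of cells showing the perinucleolar compartment, a nuclear body marking cancer cells; inconclusive means readout between -30 and a set limit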;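 further: plate controls were DMSO wells for no effect and camptothecin positive control wells for full effect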
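Read-out is percentage of cells bearing a perinucleolar compartment, from automated 20x imaging of fixed, Hoechst-stained PC3M PTB-GFP cells. Cells were seeded 4 h, then exposed 16 h to compound (23 nl of library stock) in duplicate plates.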
ALDH1A1 inh: inhibitors of human aldehyde dehydrogenase 1A1; Purified ALDH1A1, NADH fluorescence, propionaldehyde substrate; Potency, µM (titrated, usually from 75.3 µM), without a hit: top-dose activity, negative = inhibition, most hits filed as inhibitors; actives 7.3% (n = 220,000); AID 1030;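 further: potency means the concentration at half of the fitted maximal effect; plate controls were no enzyme wells and a reference inhibitor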
Target sequence (P00352 whole entry, looked up): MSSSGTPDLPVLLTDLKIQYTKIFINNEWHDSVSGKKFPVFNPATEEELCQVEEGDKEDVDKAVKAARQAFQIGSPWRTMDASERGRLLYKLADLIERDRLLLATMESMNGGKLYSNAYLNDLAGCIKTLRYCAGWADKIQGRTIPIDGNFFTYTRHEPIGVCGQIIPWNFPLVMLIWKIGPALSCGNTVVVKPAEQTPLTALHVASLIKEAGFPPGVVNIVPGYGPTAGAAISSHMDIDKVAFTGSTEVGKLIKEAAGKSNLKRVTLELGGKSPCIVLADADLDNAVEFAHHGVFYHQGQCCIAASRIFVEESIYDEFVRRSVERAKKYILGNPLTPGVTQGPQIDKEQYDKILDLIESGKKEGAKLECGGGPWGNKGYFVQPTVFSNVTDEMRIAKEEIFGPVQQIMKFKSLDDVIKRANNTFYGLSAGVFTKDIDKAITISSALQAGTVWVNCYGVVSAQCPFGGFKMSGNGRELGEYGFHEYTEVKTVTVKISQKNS
* hit, by the source's call; ? = inconclusive; · = no result given; [ ] = dose if it differs, or a comment. Unless noted, the call rests on the fitted dose curve; in most records, active means well fitted inhibition curve with a large enough effect (not every such curve was filed as active); inconclusive means small, poorly fitted or top-dose-only effect, or another doubt; inactive means no such curve, though single readings can be large or run the other way. Unless noted, on the % scale 0 is the no-effect control and ±100 the full control effect.

SMILES	HPGD inh	LMNA splice mod	ALOX12 inhib	PNC inhibitor	ALDH1A1 inh
O=C(Nc1ccc(Cl)cn1)C1COc2ccccc2O1 (stereo unspecified)	·	·	·	·	22µM*
Cc1ccc(C(=O)NC(=S)Nc2cc(-c3nc4ccccc4s3)ccc2C)cc1	-11%	11%[0.0737 µM]	2%	-109*	-8%
CNc1ncnc2ccc(-c3ccc4c(c3)OCO4)cc12	·	-2%	·	·	-11%
COC(=O)c1ccccc1NC(=O)COC(C)=O	0%	3%	-6%	18	5.6µM*
O=C(CCC(=O)c1ccc(F)cc1)Nc1ccc(Cl)cc1	·	8%[46 µM]	·	·	·
Cn1nc(C(=O)Nc2nnc(C3CC3)s2)c2ccccc2c1=O	·	-5%[46 µM]	·	·	13µM*
Cc1cccc2sc(NNC(=O)c3ccc(S(=O)(=O)N4CC(C)CC(C)C4)cc3)nc12 (stereo unspecified)	-8%	18µM*	-27%	6	?
COc1cccc(N=Nc2c(N)[nH][nH]c2=O)c1	-25%	?	-5%	-18	-1%
CCCCn1c(CCn2nc(C)c(Br)c2C)n[nH]c1=S	22µM*	-3%	-1%	-12	-10%
CCN1C(=O)c2cccc3c(S(=O)(=O)NCc4cccnc4)ccc1c23	-25%	-23%	8%	-2	?
Cc1cc2c(cc1S(=O)(=O)CCC(=O)N1CCCCC1C)OCC(=O)N2 (stereo unspecified)	·	-17%[46 µM]	·	·	·
CCOC(=O)c1cnn(-c2ccc(C(=O)Nc3ccc(OC(F)(F)F)cc3)cc2)c1N	·	-2%[46 µM]	·	·	·
N=C1/C(=C\c2ccc(-c3cccc(Cl)c3)o2)C(=O)N=C2SC=C(c3ccccc3)N12	14µM*	-12%	-20%	?	?
COc1ccccc1Cc1noc(COc2cccc(C)c2C)n1	-7%	-11%	-3%	-135*	3%
Cc1c(C(=O)O)c(O)cc2c1C(=O)c1c(O)c([C@H]3O[C@H](CO)[C@@H](O)[C@H](O)[C@H]3O)c(O)c(O)c1C2=O	18µM*	-13%	-3%[0.00818 µM]	·	11µM*
O=C(COc1ccccc1)N1CCN(c2ncnc3c2cnn3-c2ccccc2)CC1	-12%	?	6%	-97*	7.1µM*
COc1ccc(NC(=O)CN2CCN(CC(=O)Nc3ccccc3Cl)CC2)c(OC)c1	1%	?	1%	?	?
C[C@H](CCC(=O)O)[C@H]1CC[C@@H]2[C@H]3[C@@H](C[C@@H](O)[C@]21C)[C@]1(C)CC[C@H](O)C[C@@H]1C[C@@H]3O	-2%	?	3%[11.4 µM]	·	1%[13.5 µM]
CSc1ccc(C2C(C#N)=C(N)N(c3ccccc3)C3=C2C(=O)CCC3)cc1 (stereo unspecified)	-12%	12%	?	43	?
CC(=O)Nc1cc(C(C)(C)C)c(O)c(C(C)(C)C)c1	-9%	12%	-11%	?	11µM*
Cc1cccc(Cn2c(SCC(=O)Nc3ccccc3)nc3c2c(=O)[nH]c(=O)n3C)c1	22µM*	?	-4%	-10	?
COc1ccc(-c2n(CC(=O)OC3CC(C)CCC3C(C)C)c3ccccc3[n+]2C)cc1 (stereo unspecified)	·	·	·	·	6.3µM*
O=C(c1ccncc1)N1CCC2(CC1)CN(Cc1cc(C(F)(F)F)cc(C(F)(F)F)c1)C2	-7%	·	5%	·	-12%
CCOC(=O)c1ccc(NC(=O)C(Cc2ccccc2)N2Cc3ccccc3C2=O)cc1 (stereo unspecified)	·	-2%[46 µM]	·	·	·
COc1ccc(CCNc2nnc(Sc3nnnn3-c3ccccc3)s2)cc1OC	-7%	?	-3%	-97*	18µM*
SMILES	HPGD inh	LMNA splice mod	ALOX12 inhib	PNC inhibitor	ALDH1A1 inh
Cc1cc(C)n(C(=O)CCNC(=O)c2ccccc2Br)n1	7.9µM*	-11%	-1%	16	-1%
CC(C)[C@]1(Cl)CC[C@@H]2[C@]3(C)CCC[C@@](C)(C(=O)O)[C@H]3C[C@H](Cl)[C@@]2(Cl)[C@H]1Cl	-9%	·	-3%[11.4 µM]	·	0%[13.5 µM]
Cc1nn(-c2ccccc2)c2c1N(CCCC(=O)NC(C)c1ccccc1)C(=O)CS2 (stereo unspecified)	·	2%[46 µM]	·	·	·
COC(=O)c1ccc2c(=O)n(Cc3ccco3)c(SCC(=O)Nc3cc(C)on3)nc2c1	·	-4%[46 µM]	·	·	8%
O=C(NCc1ccco1)C1CC(=O)N(c2ccc(Cl)cc2)C1 (stereo unspecified)	·	·	·	·	-8%
CN1CCN(c2ncc3ncc(=O)n(C[C@H]4CCCO4)c3n2)CC1	·	-8%	·	·	?
Cc1ccc(-[n+]2cc(=O)o[nH]2)cc1	-5%	·	-16%[11.4 µM]	·	0%[13.5 µM]
O=C(Nc1nc2ccc(Cl)cc2s1)[C@@H]1CCCN1C(=O)c1cccs1	?	?	?	-15	25µM*
CCOc1ccccc1NC(=O)C1=C(C)Nc2ncnn2C1c1ccccn1 (stereo unspecified)	·	3%[46 µM]	·	·	·
C=CCOC(=O)N[C@H](/C(C(=O)OC)=C(\C)NCc1ccccc1)c1cccc(C(F)(F)F)c1	-3%	·	·	·	0%
C/C(=N\Nc1ccc(C(=O)O)cc1)c1nc2ccccc2n1C	16µM*	14%	-2%	-14	5%
COc1ccc2c(Cl)c(C(=O)NN)sc2c1	-29%	?	-16%	-6	1.1µM*
Cc1noc(C)c1CN1C(=O)NC(Cc2ccccc2)(Cc2ccccc2)C1=O	-2%	-5%	1%	-107*	-4%
CCC(Oc1ccccc1)C(=O)Nc1ccsc1C(=O)OC (stereo unspecified)	?	?	-7%	14	14µM*
CCCN1Cc2cccc(C(=O)Nc3ccc4c(c3)OCCO4)c2C1=O	-9%	1%	2%	-106*	-12%
Cc1ccc(CNc2oc(-c3ccc(COc4ccc(C)cc4)o3)nc2C#N)cc1	·	13%[46 µM]	·	·	·
CC(NC(=O)CSc1nnc(-c2cc3cc(Cl)ccc3o2)n1C)c1ccccc1 (stereo unspecified)	-6%	?	-1%	-119*	7%
CCOc1cnn(-c2cc(Oc3ccc(C)cc3)ncn2)c(=O)c1Cl	-8%	7%	-5%	-16	11µM*
N#Cc1cccc(-c2cc(-n3ccnc3)ncn2)c1	-12%	5%	-2%	·	-13%
CCOc1ccc(NC(=O)C2CC(C)=C(C)CC2C(=O)O)cc1 (stereo unspecified)	-8%	-14%	-4%	-23	2%
CC(=O)Nc1ccc(NC(=O)CSc2nccn2Cc2ccc3c(c2)OCO3)cc1	·	-20%[46 µM]	·	·	·
Cc1cc(C)cc(N(CCC(=O)Nc2nnc(C3CC3)s2)S(=O)(=O)c2ccc(Cl)cc2)c1	-10%	?	0%	-19	9%
Cc1ccc(NC(=O)/C=C\C(=O)NCC(=O)O)cc1C	-18%	3%	0%	-16	5µM*
O=C(CSc1oc(-c2ccco2)nc1S(=O)(=O)c1ccc(F)cc1)NCC1CCCO1 (stereo unspecified)	-14%	0%	1%	-119*	3%
CC1(C)CC(=O)C(C=Nc2cccnc2/N=C/C2=C(O)CC(C)(C)CC2=O)=C(O)C1	·	·	·	·	2.2µM*
COc1cccc(C(=O)Nn2c(-c3cccs3)nc3ccccc3c2=O)c1OC	-25%	5%	1%	-4	-15%
CCOC(=O)C(C#N)C(c1cccnc1)c1c(C)[nH][nH]c1=O (stereo unspecified)	0%	10%	1%	9	-7%
COc1cccc(C2CC(c3c(-c4ccccc4)c4cc(Cl)ccc4[nH]c3=O)=NN2S(C)(=O)=O)c1OC (stereo unspecified)	-22%	?	-12%	35	5µM*
